Measured values reported in PubChem BioAssay (NCI).
Compounds without any hit were thinned out: in the full panel of roughly 83,000, 20% have a hit.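 In brief: 96-well plates, 48 h treatment, single concentration, percent growth endpoint.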 Activity calls are given as the source filed them. Rule for the calls: active = growth percent below 10; inactive = the rest.

Tests used:
Test in all cases: NCI-60 one-dose screen, 48 h (100 = growth as untreated, 0 = no growth, -100 = all killed)
Conditions in all cases: 10 µM unless noted
[1] = system: NCI-H226 lung
[2] = system: NCI-H322M lung
[3] = system: HOP-62 NSCLC
[4] = system: NCI-H460 lung
[5] = system: HOP-92 NSCLC
[6] = system: NCI-H522 lung
[7] = system: A549/ATCC NSCLC
[8] = system: 786-0 renal
[9] = system: COLO 205 colon
[10] = system: DU-145 prostate
[11] = system: K-562 leukemia
[12] = system: MALME-3M melanoma
[13] = system: MDA-MB-231 breast
[14] = system: RXF 393 renal
[15] = system: SF-268 CNS
[16] = system: SF-295 CNS
[17] = system: SF-539 CNS
[18] = system: UACC-257 melanoma
[19] = system: M14 melanoma

Measured: growth

Cc1cccc(NC(=O)CN2CCN(c3ncnc4c3cnn4-c3ccccc3)CC2)c1
inactive: [1] 84.8% | [2] 91.3% | [3] 96.2% | [4] 73% | [5] 98.2% | [7] 97% | [8] 98.1% | [9] 109% | [10] 96.7% | [11] 67.5% | [12] 99.4% | [13] 87.4% | [14] 90% | [15] 88.4% | [16] 117% | [17] 102% | [18] 102% | [19] 94.4%
active: [6] -39.6%

Cn1cc(-c2nc(N)nnc2-c2c[nH]c3ccc(F)cc23)c2cc(Br)cnc21
active: [1] 1.02% | [4] 0.596% | [5] -6.31% | [6] -52.3% | [8] 5.54% | [9] -82.9% | [11] 5.23% | [13] 5.57% | [14] -4.53% | [15] 4.51% | [16] 9.21% | [17] -11.5% | [19] -9.79%
inactive: [2] 34.8% | [3] 20.1% | [7] 11.1% | [10] 10.1% | [12] 21.6% | [18] 29.8%

COc1cc(-c2ccc(/C=N/NC(=O)c3[nH]c4ccc(Br)cc4c3-c3ccccc3)o2)cc(OC)c1OC
active: [17] -13.1%
inactive: [1] 49.6% | [2] 81.2% | [3] 62.6% | [4] 62.8% | [5] 61.7% | [6] 82.8% | [7] 71.6% | [8] 67.2% | [9] 94.7% | [10] 81.1% | [11] 85.6% | [12] 95.4% | [14] 88.7% | [15] 59% | [16] 56.6% | [18] 92.1% | [19] 74.9%

Nc1nnc(-c2c[nH]c3ncc(Br)cc23)c(-c2c[nH]c3ccc(F)cc23)n1
inactive: [1] 50.2% | [2] 50.5% | [3] 46.6% | [4] 25.7% | [5] 72.9% | [6] 50.5% | [7] 40.7% | [8] 39.2% | [9] 16.2% | [10] 44% | [11] 23% | [12] 13.7% | [13] 51.6% | [14] 40.9% | [15] 49% | [16] 35.1% | [17] 34.8% | [18] 44.9% | [19] 23.4%

COc1ccc(C(=O)/C=C/c2cccc(Cl)c2Cl)cc1S(N)(=O)=O
inactive: [1] 18.7% | [2] 11.5% | [5] 21.9% | [12] 23.1% | [15] 18% | [18] 34.8%
active: [3] -69.2% | [4] -0.608% | [6] -56.3% | [7] -2.67% | [8] -71.2% | [9] -79.3% | [10] -76.3% | [13] 1.88% | [14] -71% | [16] -38.1% | [17] -75.5% | [19] -76.9%

CCOC(=O)C1=C(N)N(c2ccccc2)C2=C(C(=O)CC(C)(C)C2)C1c1ccc(N2CCOCC2)cc1 (centres undefined)
inactive: [1] 89.8% | [2] 99.1% | [3] 102% | [4] 106% | [5] 87.7% | [6] 89.4% | [7] 103% | [8] 87.7% | [9] 108% | [10] 111% | [11] 96.9% | [12] 112% | [13] 104% | [14] 91.2% | [15] 97.4% | [16] 98.9% | [17] 93% | [18] 109% | [19] 101%

CC(C)Sc1nc(NCCc2c[nH]c3ccccc23)c(C#N)c(-c2ccccc2)n1
inactive: [1] 33.8% | [2] 85.4% | [3] 31.9% | [6] 25.4% | [7] 39.6% | [9] 11.9% | [10] 42.5% | [12] 55.8% | [15] 45% | [17] 40.8% | [18] 86.4% | [19] 42.7%
active: [4] 6.33% | [5] 4.4% | [8] 1.53% | [11] 8.87% | [13] -17.3% | [14] -27.6% | [16] -14.3%

CCOC(=O)C1=C(N)N(c2ccccc2)C2=C(C(=O)CC(C)(C)C2)C1c1ccccc1Cl (centres undefined)
inactive: [1] 76.3% | [2] 82.2% | [3] 94.1% | [4] 60.2% | [5] 68.9% | [6] 57.5% | [7] 75.6% | [8] 79.4% | [9] 65.3% | [10] 88.2% | [11] 41.5% | [12] 89.3% | [13] 84.8% | [14] 78.2% | [15] 80% | [16] 75% | [17] 100% | [18] 72.5% | [19] 50.8%

Cc1cccc(NC(=O)[C@]23CCC(C)(C)CC2C2=CCC4[C@@]5(C)C[C@@H](O)[C@H](O)[C@@](C)(CO)C5CC[C@@]4(C)[C@]2(C)CC3)c1 (some centres undefined)
active: [1] -17.8% | [4] -18.3% | [5] -24.8% | [9] -31.7% | [13] -19.1% | [14] -49% | [16] 4.56% | [17] -2.33%
inactive: [2] 51.6% | [3] 50.9% | [6] 10.8% | [7] 21.1% | [8] 22.7% | [10] 32.2% | [11] 15.5% | [12] 28.3% | [15] 41% | [18] 39.8% | [19] 36.1%

Cn1cc(-c2cc(N)n3nc(-c4cn(C)c5ccc(Cl)cc45)cc3n2)c2ccccc21
inactive: [1] 105% | [2] 103% | [3] 115% | [4] 115% | [5] 133% | [6] 100% | [7] 107% | [8] 88.4% | [9] 117% | [10] 111% | [11] 108% | [12] 104% | [13] 107% | [14] 115% | [15] 107% | [16] 97.2% | [17] 105% | [18] 102% | [19] 102%

CC1(C)CC[C@]2(C(=O)O)CC[C@]3(C)C(=CCC4[C@@]5(C)C[C@@H](O)[C@@H]6OC(c7ccccc7F)OC[C@@]6(C)C5CC[C@]43C)C2C1 (some centres undefined)
active: [4] 3.39% | [5] 5.75% | [6] 5.45% | [9] -44% | [14] -14.5% | [16] -0.465% | [17] 5.14%
inactive: [1] 27.9% | [2] 13.5% | [3] 22.1% | [7] 14.2% | [8] 16.8% | [10] 20% | [11] 12.8% | [12] 28.6% | [13] 20.5% | [15] 14.3% | [18] 24.2% | [19] 17.8%

COc1ccc(C(=O)/C=C/c2ccc(Cl)c(Cl)c2)cc1S(N)(=O)=O
inactive: [1] 25.5% | [2] 21.3% | [5] 31.2% | [7] 11.2% | [10] 25.2% | [12] 28% | [13] 20.7% | [15] 24.6%
active: [3] -47.1% | [4] 7.22% | [6] -47.2% | [8] -94.4% | [9] -75.9% | [14] -69.2% | [16] 7.4% | [17] -86.5% | [18] 1.95% | [19] -70.9%

C#CCOc1cc(N(CC)CC)ccc1C(C(=O)NC(C)(C)C)N(C(=O)C1CCc2cc(F)ccc2O1)c1ccc(F)cc1 (centres undefined)
inactive: [1] 43.5% | [2] 70.6% | [3] 70.2% | [4] 36.7% | [6] 43.1% | [7] 39.8% | [8] 52.8% | [9] 32.4% | [10] 65.3% | [11] 23.6% | [12] 65.6% | [13] 51% | [14] 57.3% | [15] 47.7% | [16] 41.5% | [17] 66.2% | [18] 40.3% | [19] 46.4%

COc1ccc(-c2nc3cc(C)ccc3n2CC(=O)N=Nc2c(O)[nH]c3ccc(OC)cc23)cc1
active: [1] -66.6% | [2] -4.47% | [3] -70.5% | [4] -48% | [6] -40.9% | [7] -49.7% | [8] -69.3% | [9] -68.2% | [10] 8.56% | [11] -28.5% | [12] -94.6% | [13] -76.3% | [14] -82.9% | [15] -8.44% | [16] -72.9% | [17] -99% | [18] -78% | [19] -83.2%

CC12CC[C@@H]3[C@]4(C)COC(c5cn[nH]c5-c5ccc(Cl)cc5)O[C@@H]4CC[C@@]3(C)[C@@H]1CC(C1=CCOC1=O)O2 (some centres undefined)
inactive: [1] 45.5% | [2] 58.2% | [3] 62.7% | [4] 29.8% | [6] 20.9% | [7] 34% | [8] 57.1% | [9] 10.3% | [10] 61.6% | [11] 24.9% | [12] 58% | [13] 52.1% | [15] 60.3% | [16] 43.8% | [17] 51.2% | [18] 46.7% | [19] 30.9%
active: [14] 5.04%
